Test results published in paper PMC5540273 (PLoS ONE, 2017).
Read-outs that look alike come from different tables or passages of the source.

Columns and labels:
FYN = settings: concentration: 1 μM,replicates: in singlicate; n = 1
GAK = settings: concentration: 1 μM,replicates: in singlicate; n = 1
GCN2(Kin.Dom.2,S808G) = tested on: T1, GCN2(Kin.Dom.2,S808G); settings: concentration: 1 μM,replicates: in singlicate; n = 1
T1 construct: gene EIF2AK4

GRK1 = settings: concentration: 1 μM,replicates: in singlicate; n = 1
GRK2 = tested on: T2, GRK2; settings: concentration: 1 μM,replicates: in singlicate; n = 1
T2 construct: gene ADRBK1

GRK3 = tested on: T3, GRK3; settings: concentration: 1 μM,replicates: in singlicate; n = 1
T3 construct: gene ADRBK2

GRK4 = settings: concentration: 1 μM,replicates: in singlicate; n = 1
GRK7 = settings: concentration: 1 μM,replicates: in singlicate; n = 1
GSK3A = settings: concentration: 1 μM,replicates: in singlicate; n = 1
GSK3B = settings: n = 1
[1] = concentration: 1 μM,replicates: in singlicate
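Further: KINOMEscan kinase panel screen.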

Row | SMILES | %Inh (FYN) | %Inh (GAK) | %Inh (GCN2(Kin.Dom.2,S808G)) | %Inh (GRK1) | %Inh (GRK2) | %Inh (GRK3) | %Inh (GRK4) | %Inh (GRK7) | %Inh (GSK3A) | %Inh (GSK3B; [1]) | %Inh (GSK3B; 1 µM)
1 | NC(=O)c1ccc(-c2cc3ncnc(SCC(=O)O)c3s2)cc1 | 0% | 45% | 0% | 30% | 0% | 0% | 0% | 0% | 14% | 0% | –
2 | c1ccc(Oc2ccc(Nc3ccnc4ccc(-c5ccccn5)cc34)cc2)cc1 [GW407034] | 62% | 17% | 1% | 0% | 0% | 46% | 16% | 0% | 7% | 9% | –
3 | O=C(Nc1cccc(Oc2ccc3nccn3n2)c1)Nc1cccc(C(F)(F)F)c1 | 31% | 4% | 27% | 0% | 0% | 0% | 1% | 0% | 0% | 0% | –
4 | N#Cc1cccc(C(=O)NC2CCN(c3ccnc(Nc4ccc(F)cc4)n3)C2)c1 (stereo not shown) [GSK1379708] | 30% | 0% | 9% | 0% | 0% | 0% | 2% | 0% | 0% | 0% | –
5 | CS(=O)(=O)c1cccc(CNc2nc(Nc3ccc4c(c3)[C@@H]3C[C@@H]4CNC3=O)ncc2C(F)(F)F)c1 | 0% | 26% | 57% | 28% | 0% | 0% | 27% | 0% | 74% | 0% | –
6 | Cc1nnc(-c2ccc3occ(-c4ccc(S(C)=O)cc4)c3n2)o1 (stereo not shown) | 0% | 5% | 0% | 0% | 0% | 0% | 33% | 0% | 40% | 0% | –
7 | O=C(NCC1CC1)c1ccc(-c2cc(C(=O)NC3CC3)ccc2F)cc1 [GW810445] | 0% | 0% | 0% | 1% | 19% | 0% | 0% | 0% | 0% | 0% | –
8 | C[C@@H]1CCN(C(=O)N2CCCC2)C[C@@H]1N(C)c1ncnc2[nH]ccc12 | 59% | 0% | 1% | 17% | 25% | 36% | 17% | 8% | 2% | 26% | –
9 | COc1cccc(C2=C(Nc3cccc(Cl)c3)C(=O)NC2=O)c1 [SB-341556] | 25% | 12% | 0% | 27% | 0% | 22% | 27% | 0% | 70% | – | 35%
10 | CS(=O)(=O)Nc1ccc(-c2ccnc3[nH]ccc23)cc1 [GSK993273] | 0% | 26% | 0% | 18% | 0% | 22% | 71% | 76% | 0% | 17% | –
11 | CC(=O)Nc1ccc(-c2cc3ncnc(SCC(=O)O)c3s2)cc1 | 0% | 59% | 0% | 0% | 11% | 19% | 6% | 0% | 0% | 3% | –
12 | CCN1CCN(CCCC(=O)Nc2n[nH]c3nc(-c4ccc(O)cc4)c(Br)cc23)CC1 [SB-731579] | 4% | 0% | 0% | 0% | 0% | 25% | 21% | 0% | 99.5% | – | 98.5%
13 | Cc1n[nH]c2cc(Nc3ccnc(Nc4cccc(CN5CCOCC5)c4)n3)ccc12 [GW682569] | 75% | 74% | 39% | 5% | 31% | 24% | 64% | 0% | 0% | 15% | –
14 | CC(C)S(=O)(=O)N1CCN(Cc2ccc3c(c2)nc(NC(=O)c2ccsc2)n3C[C@H](O)c2ccccc2)CC1 [GW635815] | 73% | 0% | 10% | 35% | 0% | 8% | 7% | 10% | 2% | 0% | –
15 | COc1cc2nccc(Nc3ccc(Oc4ccccc4)cc3)c2cc1OC.Cl [GI261656] | 86% | 0% | 5% | 0% | 0% | 24% | 0% | 0% | 6% | 13% | –
16 | CCn1c(-c2nonc2N)nc2cncc(Br)c21 [SB-738004] | 0% | 17% | 0% | 32% | 12% | 69% | 0% | 16% | 29% | 40% | –
17 | O=C(Nc1cccc(C(F)(F)F)c1)c1cccc(Oc2ccc3nccn3n2)c1 | 62% | 0% | 0% | 9% | 0% | 35% | 10% | 0% | 0% | 2% | –
18 | COC(=O)Nc1nc2cc(Oc3ccc(NC(=O)Nc4cc(C(F)(F)F)ccc4Cl)cc3)ccc2[nH]1.Cl [GW697465] | 9% | 0% | 8% | 0% | 0% | 65% | 0% | 0% | 12% | 0% | –
19 | COc1cc(Nc2nccc(N3CCC(NC(=O)c4cccc(C#N)c4)C3)n2)cc(OC)c1OC (stereo not shown) [GSK1379751] | 0% | 47% | 9% | 0% | 0% | 33% | 0% | 0% | 0% | 5% | –
20 | CS(=O)c1ccc(-c2coc3ccc(-c4n[nH]c(=O)o4)cc23)cc1 (stereo not shown) | 0% | 0% | 21% | 6% | 0% | 30% | 19% | 15% | 93.3% | 15% | –
21 | CCCC(=O)Nc1n[nH]c2ncccc12 [SB-601436] | 0% | 0% | 0% | 13% | 0% | 0% | 0% | 11% | 38% | – | 9%
22 | COc1cc2c(Nc3ccc(NC(=O)c4ccccc4)cc3)ncnc2cc1OCCCN1CCOCC1 [GSK301329] | 49% | 0% | 4% | 10% | 0% | 0% | 12% | 0% | 0% | 11% | –

Row | SMILES | %Inh (FYN) | %Inh (GAK) | %Inh (GCN2(Kin.Dom.2,S808G)) | %Inh (GRK1) | %Inh (GRK2) | %Inh (GRK3) | %Inh (GRK4) | %Inh (GRK7) | %Inh (GSK3A) | %Inh (GSK3B; [1]) | %Inh (GSK3B; 1 µM)
23 | O=C(NOCC1CC1)c1cc(Br)c(F)c(F)c1Nc1ccc(I)cc1Cl | 0% | 0% | 10% | 30% | 0% | 0% | 0% | 0% | 33% | 0% | –
24 | Cn1ccc2ncnc(Oc3ccc(NC(=O)Nc4cncc(C(F)(F)F)c4)c(Cl)c3)c21 | 0% | 0% | 0% | 4% | 0% | 0% | 11% | 0% | 0% | 0% | –
25 | CCNCC(Cc1ccccc1)NC(=O)c1cc(Br)c(-c2ccnc3[nH]ccc23)s1.Cl.Cl (stereo not shown) [GSK1383280] | 0% | 51% | 43% | 89% | 61% | 83% | 0% | 91.9% | 0% | 14% | –
26 | Cn1ccc2ncnc(Oc3ccc(NC(=O)Nc4cccc(C(F)(F)F)c4)c(Cl)c3)c21 | 0% | 1% | 21% | 32% | 0% | 0% | 0% | 0% | 28% | 0% | –
27 | C[C@@H]1CNc2c(sc3ccc4nc(-c5ccncc5)ccc4c23)C(=O)N1 | 0% | 13% | 0% | 34% | 18% | 0% | 2% | 29% | 0% | 3% | –
28 | CN(c1ccccc1CNc1nc(Nc2ccc3c(c2)CC(=O)N3)ncc1C(F)(F)F)S(C)(=O)=O | 0% | 45% | 0% | 12% | 0% | 0% | 7% | 47% | 64% | 0% | –
29 | NC(=O)Nc1sc(-c2ccc(F)cc2)cc1C(N)=O [GW789449] | 20% | 37% | 34% | 12% | 0% | 0% | 87% | 26% | 0% | 17% | –
30 | Cl.Cl.NC[C@H](CC1CCCCC1)NC(=O)c1ccc(-c2ccnc3[nH]ccc23)s1 [GSK1581428] | 17% | 87% | 0% | 93.6% | 55% | 77% | 91.9% | 96.2% | 0% | 9% | –
31 | CNC(=O)c1ccccc1Nc1nc(Nc2cccc(CS(C)(=O)=O)c2)ncc1C.O=CO [GSK1520489] | 98.9% | 94.7% | 100% | 8% | 0% | 100% | 85% | 40% | 25% | 34% | –
32 | CC(C(=O)NC1CCN(c2ccnc(Nc3ccc(F)cc3)n2)C1)c1ccc(Cl)cc1 (stereo not shown) [GSK1379713] | 14% | 0% | 0% | 0% | 0% | 0% | 12% | 0% | 0% | 0% | –
33 | Cc1cccc(-c2nc(Nc3ccncc3)c3sccc3n2)n1 [GW869641] | 0% | 13% | 5% | 0% | 17% | 11% | 15% | 42% | 0% | 40% | –
34 | CN1CCN(CCCNc2nccc(-c3c(-c4ccc(F)cc4)nn4cc(C(N)=O)ccc34)n2)CC1 [GW622475] | 9% | 87% | 5% | 0% | 0% | 0% | 9% | 0% | 33% | 33% | –
35 | Cc1ccc(Nc2ccnc(Nc3ccc4c(c3)CS(=O)(=O)C4)n2)cc1O.Cl [GW579362] | 97.9% | 87% | 98.4% | 2% | 0% | 22% | 82% | 0% | 63% | 23% | –
36 | COc1ccc(Nc2nccc(N3CCC(NC(=O)c4cccc(C#N)c4)C3)n2)cc1 (stereo not shown) [GSK1379730] | 0% | 0% | 2% | 0% | 3% | 8% | 0% | 0% | 0% | 13% | –
37 | C[C@@H](Oc1cc(-n2cnc3cc(-c4cnn(C)c4)ccc32)sc1C(N)=O)c1ccccc1Cl [GSK580432] | 47% | 95.3% | 99.2% | 4% | 38% | 0% | 85% | 0% | 0% | 0% | –
38 | CN1CCN(CCNc2nc3cc(Oc4ccc(NC(=O)Nc5cc(C(F)(F)F)ccc5F)cc4)ccc3[nH]2)CC1.Cl.Cl [GW768504] | 0% | 0% | 24% | 0% | 0% | 0% | 17% | 0% | 20% | 0% | –
39 | Cc1ccc(C(=O)Nc2ccc(Oc3ccc4nc(NC(=O)C5CC5)cn4c3)c(F)c2)c(=O)n1-c1ccccc1 | 31% | 0% | 72% | 0% | 0% | 0% | 13% | 0% | 39% | 0% | –
40 | O=C(Nc1ccc(Oc2ccc3nc(NC(=O)C4CC4)cn3n2)c(F)c1)c1cccn(-c2ccccc2)c1=O | 15% | 0% | 20% | 0% | 0% | 0% | 21% | 0% | 25% | 0% | –
41 | Cc1cccc2c(-c3ccncc3)c(-c3ccc(F)cc3)nn12.Cl [GW461487] | 4% | 67% | 1% | 0% | 0% | 21% | 100% | 0% | 12% | 10% | –
42 | CC(=O)Nc1nc2cnc(Nc3cc(NC(=O)c4cccc(CC(C)(C)C#N)c4)ccc3C)nc2s1 | 0% | 9% | 0% | 0% | 15% | 0% | 0% | 44% | 0% | 2% | –
43 | COc1cccc(CNC(=O)NC2CCN(c3ccnc(Nc4cc(OC)c(OC)c(OC)c4)n3)C2)c1 (stereo not shown) [GSK1379765] | 12% | 0% | 0% | 0% | 0% | 19% | 74% | 0% | 0% | 7% | –
